According to PubChem BioAssay AID1645855 (Buhrlage Lab, Dana-Farber Cancer Institute and Novartis …, 2021):
About 3,100 (6.6%) of roughly 47,000 compounds were called active. No stated cut-off is given here; in the data, active means inhibition above about 30%; inactive means the rest. For the sample, actives were picked, then their nearest neighbours and some compounds at random.

Biological target: Ubiquitin carboxyl-terminal hydrolase 17-like protein 5 (Homo sapiens) (UniProt A8MUK1)
Assay: inhibitors of human USP17 deubiquitinase (AID 1645855)
Conditions: purified USP17, Ub-rhodamine cleavage fluorescence, 3 h; at 50 µM; stronger effect = higher value

Ubiquitin carboxyl-terminal hydrolase 17-like protein 5 (Homo sapiens), sequence (A8MUK1 whole entry, looked up): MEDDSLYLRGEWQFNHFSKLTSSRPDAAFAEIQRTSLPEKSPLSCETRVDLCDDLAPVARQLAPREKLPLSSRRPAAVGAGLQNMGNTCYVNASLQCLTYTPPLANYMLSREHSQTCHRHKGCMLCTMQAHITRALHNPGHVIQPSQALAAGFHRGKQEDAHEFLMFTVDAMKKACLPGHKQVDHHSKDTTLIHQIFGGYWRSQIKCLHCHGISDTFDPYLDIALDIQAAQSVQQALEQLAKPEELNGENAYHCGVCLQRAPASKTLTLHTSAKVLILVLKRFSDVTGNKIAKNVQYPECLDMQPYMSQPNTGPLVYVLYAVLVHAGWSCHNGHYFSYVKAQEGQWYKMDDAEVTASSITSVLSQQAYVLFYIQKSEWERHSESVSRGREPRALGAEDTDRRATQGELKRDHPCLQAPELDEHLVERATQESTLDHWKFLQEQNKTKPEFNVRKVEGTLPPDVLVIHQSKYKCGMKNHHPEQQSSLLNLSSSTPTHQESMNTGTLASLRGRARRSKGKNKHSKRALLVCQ

inhibition, active:
C/C=C(\Cl)C1=CC(=O)[C@]23C[C@H]2[C@@]2(C)CO[C@@]1(O)[C@@]3(O)O2 68.6%
O=C(Cc1ccccc1)Nc1ccc(-c2nc3cnccc3o2)c(O)c1 63.3%
COc1ccc(N(Cc2cc(=O)[nH]c3ccccc23)C(=O)c2ccc(Cl)cc2)cc1 39.6%
O=c1c2ccccc2c(-c2nc(-c3ccncc3)no2)cn1-c1ccc(F)cc1 37.7%
O=C(Nc1nc(-c2ccc3c(c2)CCN3C(=O)c2ccccc2F)cs1)c1cccnc1 77.7%
c1ccc(-c2ccc(NCc3ccc4c(c3)OCO4)nn2)cc1 71.6%
Cc1nc(SCC#N)c2oc3ccccc3c2n1 60.3%
Cc1c(-c2nn3c(-c4ccco4)nnc3s2)cccc1[N+](=O)[O-] 67.4%
Cc1nc(-c2cccc(NC(=O)C3CCN(c4ccccc4)C3=O)c2)no1 (stereo unspecified) 52.3%
COc1c(O)c2c3c(c1O)C(=O)[C@@]1(O)C(=C3C(C)=CC2=O)O[C@@H](C)C1(C)C 37.6%
CC(C)(C)c1nn(-c2ccccc2)c2[nH]c(=O)c(CNCCc3ccccc3)cc12 31.9%
CCc1ccc(-n2c(=O)c3ccccc3n(CC(=O)NCCC3=CCCCC3)c2=O)cc1 64.3%
Cc1cc(NC(=O)COC(=O)c2cccc(C)c2O)ccc1Br 37%
COCCn1c(=O)[nH]c2cc(C(=O)NCCNc3ccc([N+](=O)[O-])cc3C#N)ccc2c1=O 53.7%
COc1ccc(-c2ccc(CCC(=O)NCc3ccccc3)o2)cc1 34.6%
O=C(Nc1nc2ccc(S(=O)(=O)N3CCOCC3)cc2s1)c1cc2ccccc2oc1=O 34.2%
O=C(Cc1c(Cl)cccc1Cl)NCc1cccc(C(F)(F)F)c1 34.4%
Cn1nc(C(=O)Nc2ccc(F)cc2)c(=O)c2ccccc21 32.8%

inhibition, inactive:
Cc1cccc(-n2cc(-c3ccccc3)c3c(N(C)C)ncnc32)c1 2.77%
COc1ccc(Cn2cc(-c3nc(C4CC4)no3)ccc2=O)cc1F -5.47%
CC(=O)N1c2ccc(S(=O)(=O)NCC3CCC(C(=O)Nc4cccnc4)CC3)cc2CC1C (stereo unspecified) 0.344%
Cc1ccc2nc(CCC(=O)NCc3ccc(F)cc3F)n(C)c(=O)c2c1 10.9%
Cc1ccc(NCc2cc3c(C)nn(-c4ccccc4)c3[nH]c2=O)cc1C -32.1%
Cc1ccc(-c2nnc(NC(=O)C(c3ccccc3)c3ccccc3)o2)c(C)c1 2.51%
Cc1cc(OCC(=O)Oc2ccc(-n3cnnn3)cc2)cc(C)c1Cl -0.253%
COc1ccccc1-c1nc(-c2ccc(-n3cccn3)nc2)no1 2.48%
COc1cc(Cl)ccc1-c1nc(-c2cccc(C(=O)N3CCCC3)c2)no1 8.98%
CCCc1nc2sc3c(N4CCC(C)CC4)ncnc3c2c2c1CCC2 -14.3%
COc1cccc(-c2cn3c4c(=O)n(C)c(=O)n(C)c4nc3n2-c2ccc(OC)c(OC)c2)c1 20.6%
O=C(C1CCCN(S(=O)(=O)N2CCOCC2)C1)N1CCN(Cc2ccccc2)CC1 (stereo unspecified) -0.311%
O=C(NCCc1ccc(F)cc1)c1ccc(S(=O)(=O)Nc2ccccc2F)cc1 13.4%
CC(=O)N1CC2(CCN(C(=O)c3ccncc3)CC2)Nc2ccccc21 -3.13%
COc1ccccc1CN1C(=O)c2cc3occc3n2CC1(C)C(=O)NC1CCCCC1 (stereo unspecified) 6.42%
Cc1nnc2c(NC(=O)Cc3cccc(C(F)(F)F)c3)cccn12 -9.8%
O=C(CNc1ccc(OC2CCCC2)cc1)N1CCNC1=O 11.8%
Cc1c(N2CCN(S(=O)(=O)c3ccc(C(C)C)cc3)CC2)c(=O)n(C)c(=O)n1C -2.36%
Cc1ccc(CS(=O)(=O)c2cn(CC(=O)N3CCCCC3)c3ccccc23)cc1 -20.5%
COc1ccc(-c2noc(-c3cccc(OCC(=O)NC(C)C)c3)n2)cc1 -0.296%
O=C(c1cc2ccccc2[nH]1)N1CCCC2(COCCN(c3cccnc3)C2)C1 (stereo unspecified) 16.4%
Cc1cccc(N2CC(C)Cn3c2nc2c3c(=O)n(CC(=O)OCc3ccccc3)c(=O)n2C)c1 (stereo unspecified) -3.33%
O=C(CSc1ncc(-c2ccc(F)cc2)[nH]1)N1CCCC1 2.63%
COc1cc2c(c(OC)c1OC)-c1ccc(NCCc3ccc(S(N)(=O)=O)cc3)c(=O)cc1[C@@H](NC(C)=O)CC2 -68.9%
Cc1ccccc1N1C(=O)COc2ccc3ccccc3c2C1C(=O)NC1CCCC1 (stereo unspecified) -5.8%
N#Cc1ccccc1NC(=O)c1cccc2c1SCCC2=O 8.87%
O=C(c1ccc(N2CCCC2)nn1)N1CCN(c2ccccn2)CC1 -6.98%
Cc1cccc(C2=NC3(CCN(CC(=O)Nc4ccccc4C)CC3)NC2=O)c1 -42.3%
O=C(CCc1nnc2n(CCc3ccccc3)c(=O)c3ccccc3n12)NCCN1CCCC1 13.7%
COCCCn1c(=O)c2ccccc2n(Cc2nc(-c3ccccc3)no2)c1=O -3.49%
Cc1ccc(NC(=O)C2CCCN(c3ncnc4onc(C)c34)C2)nc1 (stereo unspecified) 0.0336%
COc1ccc2[nH]c3c(c2c1)CCN1C(=O)N([C@@H](C)C(=O)NCC(=O)O)C(=O)[C@]31C 9.34%
Cc1nn(-c2ccccc2)c2[nH]c(=O)c(C#N)c(-c3ccco3)c12 -26.6%
CSc1cccc(NC(=O)CCc2ccc3nc[nH]c3c2)c1 -17.1%
c1ccc(-c2nc3c4ccccc4nc(NC4CCCC4)n3n2)cc1 -4.03%
CN1CCN(c2ncc3c(=O)n(Cc4ccccn4)ccc3n2)CC1 11.4%
COc1cccc(Cc2cncc(C(=O)N3CCNC(=O)C3)c2)c1 6.62%
CCN1CCN(S(=O)(=O)c2ccc3c(c2)CC(C)N3C(=O)C2CC2)CC1 (stereo unspecified) 2.74%
O=C(O)c1c2c(nc3ccccc13)/C(=C/c1ccc(F)cc1)CCC2 4.5%
O=C(NCCc1ccccc1)N1CC[C@@H]2CN(Cc3cccnc3)S(=O)(=O)[C@@H]2CC1 -8.52%
O=C(C1CC1)N1CCc2cc(S(=O)(=O)NCCCN3CCN(Cc4ccccc4)CC3)ccc21 -6.1%
CN(C)CCO[C@H]1CN(C(=O)c2cccnc2)[C@@H]2CCCO[C@H]12 -13.9%
Cc1nn(-c2ccc(F)cc2)c(C)c1S(=O)(=O)NCc1ccc2c(c1)OCO2 -23%
Cc1cc2nc(Cc3ccccc3)cc(=O)n2[nH]1 -11.5%
CCn1c(CC(=O)Nc2ccccc2)nnc1SCC(=O)N1CCOCC1 1.1%
Cc1ccc(C)c(S(=O)(=O)Nc2ccc(C(=O)NCc3ccc(F)cc3)cc2)c1 -4.3%
CCn1cc(S(=O)(=O)CC(=O)Nc2ccccc2C(F)(F)F)c2ccccc21 -1.62%
O=C(Cc1cccc(F)c1)NC1(c2nc(C3CC3)no2)CCCCC1 5.03%
CCN(CC)c1ccc2ccc(C(=O)NCCc3ccccn3)cn12 -61.8%
O=C1NC2(CCN(C(=O)Cc3ccccc3)CC2)Nc2cc(Cl)ccc21 -2.47%
CNC(=O)C1CCN(c2nc3ccc(-c4ccccc4F)nc3s2)CC1 15.7%
Cc1cc(C(=O)Nc2cccc(F)c2)cc2c1N(C)S(=O)(=O)c1ccccc1-2 5.77%
Cc1cccc(CNC(=O)C2CCN(c3cnc4nccnc4c3)CC2)c1 -128%
COc1ccc(CCNC(=O)CSc2cn(CCNC(=O)c3ccccc3C)c3ccccc23)cc1OC 18.8%
O=C(Cn1cc(S(=O)(=O)Cc2ccccc2F)c2ccccc21)N1CCCCCC1 -0.288%
CC(=O)N1CCCC(c2ccnc(Nc3ccccn3)n2)C1 (stereo unspecified) 6.44%
COc1ccc(N2CCN(Cc3cc(=O)oc4cc(O)ccc34)CC2)cc1 4.8%
Cc1nn(-c2ccccc2)c(C)c1S(=O)(=O)N1CCCCC1 3.01%
CCC(=O)c1ccc(OCC(=O)Nc2ccc3nc(C)sc3c2)cc1 5.34%
C\C=C(/C=C(C)/C=C(C)/C=C/C=C(\C)C(=O)[C@]12O[C@H]1[C@@](O)(CCO)NC2=O)C(=O)OC -48.6%
COc1cccc(NC(=O)N2CC[C@H]3N(C)CC[C@@]3(C(=O)N3CCCC3)CC2)c1 -21.3%
CC(C)(C)c1cc2n(n1)CCN(Cc1ccccc1C(F)(F)F)C2 -4.87%
COc1ccccc1NC(=O)Nc1ccc(CCc2nc3ccccc3[nH]2)cc1 -12.4%
O=C(N[C@@H]1C[C@@H](Oc2cccnc2)[C@H](O)[C@H]1N1CCCCC1)c1cnco1 -6.77%
Cc1nc(Nc2ncccn2)cc(C2CCCN2S(C)(=O)=O)n1 (stereo unspecified) 0.142%
Cc1nc(C2CCN(S(C)(=O)=O)CC2)nc2c1CCC(=O)N2CC(C)C -7.01%
Cc1nn2c(S(=O)(=O)NCc3ccccc3F)c(C)nc2s1 18.9%
CCCNC(=O)c1ccc(Nc2cc(C)nc3nc(-c4cccnc4)nn23)cc1 7.85%
